In PubChem BioAssay (EPA / NIEHS):
Activity calls are given as the source filed them. The calls were made as follows: active = hit-call score of the fitted dose curve at least 0.9, where 1 is the maximum; inactive = score below 0.9.

What was measured:
[1] = molecular target: Transcription factor E2F1 (Homo sapiens) (UniProt Q01094); assay: ATG_E2F_CIS: Attagene CIS-FACTORIAL HepG2 Assay for human E2F Transcription Factor 1 (AID 2282935); details: HepG2 Attagene cis-reporter, E2F reporter RNA transcripts; actives raise or lower the signal
In short: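 Multiplexed cis-reporter assay: HepG2, transient transfection, 24 h dosing, mRNA quantitation by labeled RT-PCR and CE.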

[2] = ATG_E_Box_CIS: Attagene CIS-FACTORIAL HepG2 Assay for human Enhancer Box (E-box) (AID 2282936); details: HepG2 E-box cis-reporter transcription, actives raise or lower the signal
In short: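 Multiplexed CIS reporter system in transiently transfected HepG2 cells measures native transcription factor activity. Reporter RNA after 24 h exposure is profiled by RT-PCR-capillary electrophoresis.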

[3] = ATG_M_61_CIS: Attagene CIS-FACTORIAL HepG2 Assay for M61 Transcription Factor (Internal Marker) (AID 2282937); details: HepG2 Attagene CIS-FACTORIAL M61 internal marker reporter; actives raise or lower the signal
In short: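 Fluorescence from labelled cDNA fragments, separated by capillary electrophoresis, quantifies reporter induction. HepG2 cells bearing transiently transfected cis-promoter MRTUs were incubated with test chemical for 24 h; DMSO defined baseline for gain/loss fitting.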

[4] = ATG_EGR_CIS: Attagene CIS-FACTORIAL HepG2 Assay for human Early Growth Response 1 (EGR1) (AID 2282938); details: HepG2 Attagene CIS-FACTORIAL EGR reporter mRNA; actives raise or lower the signal
In short: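 Cell-based multiplex transcription assay: HepG2 carrying transfected cis-element reporter units, 24 h chemical treatment. Fluorescence from capillary electrophoresis of RT-PCR products gives mRNA levels; fitting is bidirectional relative to DMSO.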

[5] = ATG_M_19_CIS: Attagene CIS-FACTORIAL HepG2 Assay for M19 Transcription Factor (Internal Marker) (AID 2282939); details: HepG2 Attagene CIS-FACTORIAL M19 internal marker reporter; actives raise or lower the signal
In short: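 Transfect HepG2 with MRTU reporter library → dose chemical, 24 h → isolate total RNA, reverse-transcribe with oligo(dT) → PCR, 6-FAM label, HpaI cut (2 h, 37 C) → capillary electrophoresis. Bidirectional fit vs DMSO.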

[6] = ATG_ERE_CIS: Attagene CIS-FACTORIAL HepG2 Assay for Estrogen Response Element (ERE) (AID 2282940); details: HepG2 ERE cis-reporter, Attagene RNA transcript; actives raise or lower the signal
In short: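 Transient MRTU transfection of human HepG2; cis-element promoters; 24 h dosing; total RNA → RT (oligo dT) → PCR → 6-FAM primer extension → HpaI digest → CE fluorescence. Bidirectional fit, DMSO baseline.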

[7] = ATG_Ets_CIS: Attagene CIS-FACTORIAL HepG2 Assay for human Erythroblast Transformation Specific (ETS) (AID 2282941); details: HepG2 ETS cis-reporter transcription, actives raise or lower the signal
In short: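 Steps: transfect HepG2 with multiple reporter units; treat compound 24 h; isolate RNA, DNase-treat, reverse-transcribe; PCR-amplify, label with 6-FAM, digest with HpaI; separate by capillary electrophoresis. Activity fitted both directions versus DMSO.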

[8] = molecular target: Hepatocyte nuclear factor 3-beta (Homo sapiens) (UniProt Q9Y261); assay: ATG_FoxA2_CIS: Attagene CIS-FACTORIAL HepG2 Assay for human Forkhead box A2 (FOXA2) (AID 2282942); details: HepG2 cis-reporter transcription factor activity, 24 h; actives raise or lower the signal
In short: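 In transiently transfected human HepG2 cells, promoter-driven reporter mRNA levels after 24 h chemical exposure are determined via RT-PCR with capillary electrophoresis. DMSO serves as baseline for bidirectional fitting.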

[9] = ATG_GATA_CIS: Attagene CIS-FACTORIAL HepG2 Assay for human GATA Binding Protein (AID 2282944); details: HepG2 GATA cis-element reporter, Attagene multiplex mRNA; actives raise or lower the signal
In short: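 Transient MRTU transfection, HepG2, 24 h compound exposure. Total RNA → oligo(dT) RT → PCR → 6-FAM primer extension → HpaI cut → CE. Bidirectional fit vs DMSO.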

[10] = ATG_GLI_CIS: Attagene CIS-FACTORIAL HepG2 Assay for human Zinc Finger Protein GLI1 (AID 2282945); details: HepG2, Attagene cis-factorial reporter mRNA, GLI element; actives raise or lower the signal
In short: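 HepG2 cells transiently transfected with cis-promoter multiplexed reporter units report endogenous transcription factor activity. After 24 h chemical exposure, reporter mRNA was quantified by RT-PCR, 6-FAM labelling, HpaI digestion and capillary electrophoresis, with bidirectional fitting against DMSO.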

[11] = molecular target: Bile acid receptor (Homo sapiens) (UniProt Q96RI1); assay: ATG_IR1_CIS: Attagene CIS-FACTORIAL HepG2 Assay for human Nuclear Receptor Subfamily 1 Group H Member 4 (NR1H4), IR1 submotif (AID 2282946); details: IR1 reporter transcription, actives raise or lower the signal
In short: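 Transient MRTU transfection, HepG2; 24 h dosing; RNA → RT-PCR → 6-FAM primer extension → HpaI digest → capillary electrophoresis fluorescence. Gain/loss of signal fitted relative to DMSO.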

[12] = ATG_GRE_CIS: Attagene CIS-FACTORIAL HepG2 Assay for human Glucocorticoid Response Elements (GRE) (AID 2282947); details: HepG2 GRE cis-reporter, Attagene multiplex mRNA; actives raise or lower the signal
In short: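 Following 24 h chemical exposure of transiently transfected HepG2 cells, total RNA was reverse-transcribed and reporter cDNA amplified, fluorescently labelled and sized by capillary electrophoresis. Signal gain or loss was fitted relative to DMSO vehicle.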

[13] = ATG_ISRE_CIS: Attagene CIS-FACTORIAL HepG2 Assay for human Interferon Regulatory Factor 1 (IRF1) binding to an Interferon-Stimulated Response Element (ISRE) (AID 2282948); details: HepG2 ISRE cis-reporter (Attagene), mRNA transcription readout; actives raise or lower the signal
In short: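 Transfected HepG2 (multiple reporter transcription units, cis elements) dosed 24 h. RNA → oligo(dT) RT → PCR → 6-FAM primer extension → HpaI → CE. DMSO = negative control/baseline.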

[14] = ATG_M_32_CIS: Attagene CIS-FACTORIAL HepG2 Assay for M32 Transcription Factor (Internal Marker) (AID 2282949); details: HepG2 Attagene cis-factorial M32 reporter, mRNA; actives raise or lower the signal;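 also: background control marker of the multiplexed CIS panel rather than a real target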
In short: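 HepG2 cells transiently transfected with multiplexed cis-regulated reporter units, dosed 24 h. Reporter mRNA quantified by RT-PCR, 6-FAM labelling, HpaI digestion and capillary electrophoresis; bidirectional fit vs DMSO.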

[15] = ATG_M_06_CIS: Attagene CIS-FACTORIAL HepG2 Assay for M06 Transcription Factor (Internal Marker) (AID 2282950); details: HepG2 Attagene CIS-FACTORIAL M06 internal marker reporter; actives raise or lower the signal
In short: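 Read-out is fluorescence of labelled reporter cDNA fragments resolved by capillary electrophoresis after RT-PCR. Cells: HepG2 carrying transfected cis-promoter reporter units, treated 24 h. Gain or loss of signal fitted relative to DMSO.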

[16] = molecular target: Hypoxia-inducible factor 1-alpha (Homo sapiens) (UniProt Q16665); assay: ATG_HIF1a_CIS: Attagene CIS-FACTORIAL HepG2 Assay for human Hypoxia Inducible Factor 1 (HIF1A) (AID 2282951); details: HepG2 Attagene cis-factorial HIF1a reporter transcription; actives raise or lower the signal
In short: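 In this multiplexed cell assay, HepG2 cells bearing transfected cis reporters are dosed for 24 h and reporter mRNA is read by RT-PCR plus capillary electrophoresis; signal increases and decreases are both scored against DMSO.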

[17] = molecular target: Hepatocyte nuclear factor 6 (Homo sapiens) (UniProt Q9UBC0); assay: ATG_HNF6_CIS: Attagene CIS-FACTORIAL HepG2 Assay for human Hepatocyte Nuclear Factor 6 (HNF6) (AID 2282952); details: HepG2 Attagene cis-factorial HNF6 reporter transcription; actives raise or lower the signal
In short: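 HepG2, transient MRTU transfection (cis promoters); 24 h chemical exposure; total RNA → oligo(dT) RT → PCR → 6-FAM labelling → HpaI cut → CE; bidirectional fit vs DMSO.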

[18] = molecular target: Heat shock factor protein 1 (Homo sapiens) (UniProt Q00613); assay: ATG_HSE_CIS: Attagene CIS-FACTORIAL HepG2 Assay for human Heat Shock Transcription Factor 1 (HSE) (AID 2282953); details: HepG2 HSE cis-reporter, Attagene RNA transcription; actives raise or lower the signal
In short: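 HepG2, transient MRTU transfection, cis-promoter reporters (endogenous TF activity). 24 h compound. RNA → oligo(dT) RT → PCR → 6-FAM primer extension → HpaI cut → CE. Bidirectional fit vs DMSO.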

[19] = ATG_MRE_CIS: Attagene CIS-FACTORIAL HepG2 Assay for human Metal Responsive Element (MRE) (AID 2282954); details: HepG2 MRE cis-reporter transcription, Attagene multiplex; actives raise or lower the signal
In short: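 Step one: transfect HepG2 with cis-regulated reporter units. Step two: dose 24 h. Step three: isolate RNA, RT-PCR, 6-FAM label, HpaI digest, capillary electrophoresis. Fit bidirectionally to DMSO.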

[20] = ATG_FoxO_CIS: Attagene CIS-FACTORIAL HepG2 Assay for human Forkhead box O (FoxO) (AID 2282943); details: HepG2 Attagene cis-reporter, FoxO element, mRNA; actives raise or lower the signal
In short: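 HepG2 cells transiently transfected with cis-promoter-driven multiple reporter transcription units; 24 h after chemical dosing, reporter mRNA quantified by RT-PCR, fluorescent primer extension, HpaI digestion and capillary electrophoresis. Bidirectional fitting versus DMSO baseline.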

Measured: outcome

Sequence of Bile acid receptor (Homo sapiens) (Q96RI1 whole entry, looked up): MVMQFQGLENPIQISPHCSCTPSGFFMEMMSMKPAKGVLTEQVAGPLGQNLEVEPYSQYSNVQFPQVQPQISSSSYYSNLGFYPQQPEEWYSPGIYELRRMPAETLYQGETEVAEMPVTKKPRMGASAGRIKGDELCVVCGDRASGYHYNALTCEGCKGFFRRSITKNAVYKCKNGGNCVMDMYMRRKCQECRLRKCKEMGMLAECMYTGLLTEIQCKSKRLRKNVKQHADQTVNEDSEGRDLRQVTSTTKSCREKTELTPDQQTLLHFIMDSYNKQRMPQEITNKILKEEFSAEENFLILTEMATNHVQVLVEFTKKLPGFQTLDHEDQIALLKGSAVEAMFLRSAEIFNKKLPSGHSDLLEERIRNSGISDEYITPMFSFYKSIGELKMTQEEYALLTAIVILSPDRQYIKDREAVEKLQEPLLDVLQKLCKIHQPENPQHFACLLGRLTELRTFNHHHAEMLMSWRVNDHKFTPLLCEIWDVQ
Sequence of Heat shock factor protein 1 (Homo sapiens) (Q00613 whole entry, looked up): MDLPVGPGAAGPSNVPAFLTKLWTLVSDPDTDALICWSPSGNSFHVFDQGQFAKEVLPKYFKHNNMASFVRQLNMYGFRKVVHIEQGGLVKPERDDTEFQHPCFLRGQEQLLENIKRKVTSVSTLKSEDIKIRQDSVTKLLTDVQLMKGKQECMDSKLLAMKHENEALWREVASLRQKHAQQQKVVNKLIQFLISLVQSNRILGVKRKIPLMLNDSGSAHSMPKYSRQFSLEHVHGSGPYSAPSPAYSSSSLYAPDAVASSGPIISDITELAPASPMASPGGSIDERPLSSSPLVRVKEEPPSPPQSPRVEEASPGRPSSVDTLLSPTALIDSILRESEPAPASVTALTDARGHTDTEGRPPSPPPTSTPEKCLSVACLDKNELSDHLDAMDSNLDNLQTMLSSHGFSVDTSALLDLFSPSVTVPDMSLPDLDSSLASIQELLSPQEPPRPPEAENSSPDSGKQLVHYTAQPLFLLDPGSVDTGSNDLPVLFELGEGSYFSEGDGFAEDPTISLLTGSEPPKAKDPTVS
Sequence of Hypoxia-inducible factor 1-alpha (Homo sapiens) (Q16665 whole entry, looked up): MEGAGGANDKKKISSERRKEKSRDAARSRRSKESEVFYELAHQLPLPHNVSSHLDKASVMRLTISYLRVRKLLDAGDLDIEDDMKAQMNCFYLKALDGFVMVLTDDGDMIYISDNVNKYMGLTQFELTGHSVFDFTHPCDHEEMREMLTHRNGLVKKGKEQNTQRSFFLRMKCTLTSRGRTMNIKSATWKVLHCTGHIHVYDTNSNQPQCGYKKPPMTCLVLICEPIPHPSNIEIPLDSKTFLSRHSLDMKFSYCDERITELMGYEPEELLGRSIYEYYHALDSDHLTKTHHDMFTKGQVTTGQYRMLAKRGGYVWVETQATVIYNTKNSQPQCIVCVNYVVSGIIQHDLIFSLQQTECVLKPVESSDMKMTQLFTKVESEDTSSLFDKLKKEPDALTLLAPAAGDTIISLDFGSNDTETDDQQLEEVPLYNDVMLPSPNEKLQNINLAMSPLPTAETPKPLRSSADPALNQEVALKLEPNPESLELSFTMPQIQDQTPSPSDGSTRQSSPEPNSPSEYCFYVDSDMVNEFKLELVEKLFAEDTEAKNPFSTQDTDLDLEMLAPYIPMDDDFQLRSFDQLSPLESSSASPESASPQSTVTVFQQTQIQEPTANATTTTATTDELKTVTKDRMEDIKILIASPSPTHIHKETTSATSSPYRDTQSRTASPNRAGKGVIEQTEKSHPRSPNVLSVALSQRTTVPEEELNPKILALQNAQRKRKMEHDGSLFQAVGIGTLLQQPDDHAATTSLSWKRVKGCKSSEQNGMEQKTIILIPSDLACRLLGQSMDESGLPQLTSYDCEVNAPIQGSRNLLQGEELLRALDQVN
Sequence of Transcription factor E2F1 (Homo sapiens) (Q01094 whole entry, looked up): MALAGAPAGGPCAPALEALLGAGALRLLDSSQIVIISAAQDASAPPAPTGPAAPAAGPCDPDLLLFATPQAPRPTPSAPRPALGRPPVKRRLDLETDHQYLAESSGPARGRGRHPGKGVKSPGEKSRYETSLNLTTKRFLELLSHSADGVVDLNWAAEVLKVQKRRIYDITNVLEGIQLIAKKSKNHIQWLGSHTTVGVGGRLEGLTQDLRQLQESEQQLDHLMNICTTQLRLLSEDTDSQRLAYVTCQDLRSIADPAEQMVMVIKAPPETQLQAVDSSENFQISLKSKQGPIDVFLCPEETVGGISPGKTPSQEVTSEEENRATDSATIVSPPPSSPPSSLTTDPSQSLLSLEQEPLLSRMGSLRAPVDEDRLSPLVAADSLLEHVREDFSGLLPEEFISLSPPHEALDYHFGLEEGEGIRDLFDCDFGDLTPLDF
Sequence of Hepatocyte nuclear factor 3-beta (Homo sapiens) (Q9Y261 whole entry, looked up): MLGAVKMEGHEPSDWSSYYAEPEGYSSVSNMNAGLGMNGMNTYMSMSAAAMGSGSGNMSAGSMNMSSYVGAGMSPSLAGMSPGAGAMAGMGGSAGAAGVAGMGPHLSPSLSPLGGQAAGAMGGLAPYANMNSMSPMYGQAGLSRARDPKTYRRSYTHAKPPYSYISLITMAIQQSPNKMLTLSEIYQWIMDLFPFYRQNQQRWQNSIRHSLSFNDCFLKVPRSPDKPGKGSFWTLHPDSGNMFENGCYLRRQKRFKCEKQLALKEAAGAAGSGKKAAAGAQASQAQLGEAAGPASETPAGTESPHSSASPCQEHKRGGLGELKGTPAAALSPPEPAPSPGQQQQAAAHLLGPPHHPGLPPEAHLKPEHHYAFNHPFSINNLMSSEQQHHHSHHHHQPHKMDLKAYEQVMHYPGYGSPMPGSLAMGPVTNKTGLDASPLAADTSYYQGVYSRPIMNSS
Sequence of Hepatocyte nuclear factor 6 (Homo sapiens) (Q9UBC0 whole entry, looked up): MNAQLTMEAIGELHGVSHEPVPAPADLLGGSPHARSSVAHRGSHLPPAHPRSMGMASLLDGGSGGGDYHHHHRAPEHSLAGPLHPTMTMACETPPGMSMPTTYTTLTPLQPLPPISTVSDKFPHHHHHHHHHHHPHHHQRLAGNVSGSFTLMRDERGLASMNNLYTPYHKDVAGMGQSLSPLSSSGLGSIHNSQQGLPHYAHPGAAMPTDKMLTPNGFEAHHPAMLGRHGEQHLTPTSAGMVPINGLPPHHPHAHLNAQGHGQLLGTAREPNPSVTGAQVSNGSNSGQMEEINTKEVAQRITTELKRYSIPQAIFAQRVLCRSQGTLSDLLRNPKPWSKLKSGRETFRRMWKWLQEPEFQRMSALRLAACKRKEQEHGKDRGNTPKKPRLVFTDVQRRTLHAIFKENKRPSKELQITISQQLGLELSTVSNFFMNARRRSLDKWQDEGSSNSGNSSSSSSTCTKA

CCCCNS(=O)(=O)c1ccccc1
not listed: [20]
inactive: all other assays above

Nc1nc(N)nc(-c2ccccc2)n1
not listed: [11] | [20]
inactive: all other assays above

CCCSSCCC
not listed: [10] | [11]
inactive: all other assays above

O=C1CCCCCCCCCCC1
not listed: [10] | [11] | [12]
inactive: all other assays above

Cc1cc(=O)[nH]c(=O)[nH]1
not listed: [4] | [18]
inactive: all other assays above

CC(C)[N+](C)(CCOC(=O)C1c2ccccc2Oc2ccccc21)C(C)C
not listed: [4] | [16]
inactive: all other assays above

CC(C)(C)N
not listed: [4] | [11] | [18]
inactive: all other assays above

Nc1ncnc2nc[nH]c12
not listed: [4] | [16]
inactive: all other assays above
